Source: PubChem BioAssay AID1159580 (chemical genetic matrix, 2015)
Out of some 5,500 compounds screened, about 2,000 (36%) were called active. About 18% were inconclusive and are not listed. Rule as the data show it: active = normalized growth mostly below about 0.91 (no sharp cut-off); inconclusive = no clear call, values can overlap the other calls; inactive = mostly above about 0.92. This is one part of the list.

Assay: chemical genetic growth profiling, strain panel (AID 1159580);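 also: tested at 20 µM; growth read once vehicle control cultures reached saturation at 30 °C; 1 = growth at the plate median or of vehicle wells; lower values mean less growth of the strain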
Settings: S. cerevisiae deletion strains, growth OD
[1] = locus YAR019C, strain CDC15, active compounds read low
[2] = locus YBL105C, strain PKC1, active compounds read low
[3] = locus YBR135W, strain CKS1, active compounds read low
[4] = locus YBR136W, strain MEC1, active compounds read low
[5] = locus YBR160W, strain CDC28, active compounds read low
[6] = locus YDL017W, strain CDC7, active compounds read low
[7] = locus YDL028C, strain MPS1, active compounds read low
[8] = locus YDL101C, strain DUN1, active compounds read low
[9] = locus YDL108W, strain KIN28, active compounds read low
[10] = locus YDL132W, strain cdc53, active compounds read low
[11] = locus YDL214C, strain PRR2, active compounds read low
[12] = locus YDR052C, strain DBF4, active compounds read low
[13] = locus YDR054C, strain cdc34, active compounds read low
[14] = locus YDR226W, strain ADK1, active compounds read low
[15] = locus YDR477W, strain SNF1, active compounds read low
[16] = locus YER123W, strain YCK3, active compounds read low
[17] = locus YER133W, strain GLC7, active compounds read low
[18] = locus YFL009W, strain cdc4, active compounds read low
[19] = locus YFL029C, strain CAK1, active compounds read low
[20] = locus YFR003C, strain YPI1, active compounds read low
[21] = locus YFR019W, strain FAB1, active compounds read low
[22] = locus YFR028C, strain CDC14, active compounds read low
[23] = locus YGR040W, strain KSS1, active compounds read low
[24] = locus YGR052W, strain FMP48, active compounds read low
[25] = locus YGR092W, strain DBF2, active compounds read low
[26] = locus YHR030C, strain SLT2, active compounds read low
[27] = locus YHR079C, strain IRE1, active compounds read low
[28] = locus YHR082C, strain KSP1, active compounds read low
[29] = locus YHR205W, strain SCH9, active compounds read low
[30] = locus YIL147C, strain SLN1, active compounds read low
[31] = locus YJL095W, strain BCK1, active compounds read low
[32] = locus YJL128C, strain PBS2, active compounds read low
[33] = locus YJL157C, strain FAR1, active compounds read low
[34] = locus YJR016C, strain ILV3, active compounds read low
[35] = locus YJR066W, strain TOR1 (second series), active compounds read low
[36] = locus YJR066W, strain TOR1, active compounds read low
[37] = locus YKL048C, strain ELM1, active compounds read low
[38] = locus YKL067W, strain YNK1, active compounds read low
[39] = locus YKL101W, strain HSL1, active compounds read low
[40] = locus YKL193C, strain SDS22, active compounds read low
[41] = locus YKL203C, strain TOR2, active compounds read low
[42] = locus YLR113W, strain HOG1, active compounds read low
[43] = locus YLR133W, strain CKI1, active compounds read low
[44] = locus YLR403W, strain SFP1, active compounds read low
[45] = locus YML070W, strain DAK1, active compounds read low
[46] = locus YMR001C, strain CDC5, active compounds read low
[47] = locus YMR205C, strain PFK2 (second series), active compounds read low
[48] = locus YMR277W, strain FCP1, active compounds read low
[49] = locus YNL006W, strain LST8, active compounds read low
[50] = locus YNL020C, strain ARK1, active compounds read low
[51] = locus YNL161W, strain CBK1, active compounds read low
[52] = locus YNL183C, strain NPR1, active compounds read low
[53] = locus YNL207W, strain RIO2, active compounds read low
[54] = locus YNL222W, strain SSU72, active compounds read low
[55] = locus YNL307C, strain MCK1 (second series), active compounds read low
[56] = locus YOL078W, strain AVO1, active compounds read low
[57] = locus YOL136C, strain PFK27, active compounds read low
[58] = locus YOR061W, strain CKA2, active compounds read low
[59] = locus YOR119C, strain RIO1, active compounds read low
[60] = locus YOR231W, strain MKK1, active compounds read low
[61] = locus YOR329C, strain SCD5, active compounds read low
[62] = locus YPL031C, strain PHO85, active compounds read low
[63] = locus YPL153C, strain RAD53, active compounds read low
[64] = locus YPL204W, strain HRR25, active compounds read low
[65] = locus YPL209C, strain IPL1, active compounds read low
[66] = locus YPL256C, strain CLN2, active compounds read low
[67] = locus YPR025C, strain CCL1, active compounds read low
[68] = locus YPR106W, strain ISR1, active compounds read low
[69] = locus YPR111W, strain DBF20, active compounds read low
[70] = strain NNK1, active compounds read low
[71] = strain TSCII, active compounds read low
[72] = locus YAL040C, strain CLN3, active compounds read low
[73] = locus YCL061C, strain MRC1 (second series), active compounds read low
[74] = locus YDR363W, strain ESC2, active compounds read low
[75] = locus YER002W, strain NOP16, active compounds read low
[76] = locus YMR307W, strain GAS1, active compounds read low
[77] = locus YNL128W, strain TEP1, active compounds read low
[78] = locus YNL175C, strain NOP13, active compounds read low
[79] = locus YNL197C, strain WHI3, active compounds read low
[80] = locus YNL224C, strain SQS1, active compounds read low
[81] = locus YOR083W, strain WHI5 (second series), active compounds read low

Measured: normalized growth

OC(c1ccc(C(F)(F)F)cc1)c1cccc(C(F)(F)F)c1 (centres undefined)
inactive: [1] 0.972 | [2] 0.973 | [3] 0.973 | [4] 0.967 | [5] 0.969 | [6] 0.964 | [7] 0.974 | [8] 0.975 | [9] 0.968 | [10] 0.974 | [11] 0.985 | [12] 0.977 | [13] 0.974 | [14] 0.977 | [15] 0.999 | [16] 0.945 | [17] 0.992 | [18] 0.981 | [19] 0.962 | [20] 0.969 | [21] 1 | [22] 0.975 | [23] 0.984 | [24] 1 | [25] 0.948 | [26] 0.867 | [27] 0.885 | [28] 1.09 | [29] 0.949 | [30] 0.971 | [31] 0.953 | [32] 0.942 | [33] 1.01 | [34] 0.984 | [35] 1.04 | [36] 1.05 | [37] 0.977 | [38] 0.992 | [39] 0.97 | [40] 0.973 | [41] 1.02 | [43] 0.999 | [44] 1.04 | [45] 0.96 | [46] 0.973 | [47] 0.993 | [48] 0.974 | [49] 0.966 | [50] 0.998 | [51] 0.984 | [52] 1.01 | [53] 0.978 | [54] 0.973 | [55] 0.989 | [56] 0.974 | [57] 0.968 | [58] 1 | [59] 1.07 | [60] 0.92 | [61] 0.967 | [62] 0.978 | [63] 0.991 | [64] 0.959 | [65] 0.973 | [67] 0.968 | [68] 0.99 | [69] 1 | [70] 0.975 | [71] 0.975
active: [42] 0.789 | [66] 0.839

OC[C@H]1O[C@@H](n2cnc3cncnc32)[C@H](O)[C@@H]1O
inactive: [72] 1.01 | [73] 1.01 | [74] 1 | [75] 1.01 | locus YGR078C, strain PAC10, active compounds read low 1.03 | locus YMR263W, strain SAP30, active compounds read low 0.997 | [76] 1 | [77] 1.03 | [78] 1.02 | [79] 1 | [80] 1.02 | [81] 1.07

COc1ccccc1C(C[N+](=O)[O-])c1c(N)n(C)c(=O)n(C)c1=O (centres undefined)
inactive: [1] 0.942 | [2] 0.955 | [3] 0.954 | [4] 0.945 | [5] 0.953 | [6] 0.958 | [7] 0.948 | [8] 0.916 | [9] 0.945 | [10] 0.953 | [12] 0.962 | [13] 0.945 | [14] 0.954 | [18] 0.96 | [19] 0.933 | [20] 0.953 | [22] 0.956 | [30] 0.953 | [32] 0.941 | [34] 0.962 | [40] 0.963 | [46] 0.946 | [48] 0.956 | [49] 0.957 | [51] 0.957 | [53] 0.954 | [54] 0.956 | [56] 0.956 | [58] 0.678 | [61] 0.956 | [65] 0.95 | [67] 0.958 | [68] 0.961 | [69] 0.966 | [70] 0.953 | [71] 0.941
active: [11] 0.583 | [15] 0.555 | [16] 0.374 | [17] 0.602 | [21] 0.263 | [23] 0.643 | [24] 0.512 | [25] 0.443 | [26] 0.302 | [27] 0.401 | [28] 0.559 | [29] 0.21 | [31] 0.33 | [33] 0.593 | [35] 0.133 | [36] 0.369 | [37] 0.654 | [38] 0.612 | [39] 0.621 | [41] 0.61 | [42] 0.382 | [43] 0.616 | [44] 0.49 | [45] 0.527 | [47] 0.679 | [50] 0.688 | [52] 0.381 | [55] 0.151 | [57] 0.485 | [59] 0.641 | [60] 0.468 | [62] 0.467 | [63] 0.546 | [64] 0.603 | [66] 0.348

COc1ccccc1N1CCN(CCCNc2c(C)c(=O)n(C)c(=O)n2C)CC1
inactive: locus YAL013W, strain DEP1, active compounds read low 1.02 | [72] 0.984 | [73] 0.998 | locus YDR150W, strain NUM1, active compounds read low 1 | [74] 1.01 | [75] 0.999 | locus YGR229C, strain SMI1, active compounds read low 1.04 | locus YJR075W, strain HOC1, active compounds read low 1.01 | [76] 1.02 | [77] 1 | [78] 0.976 | [79] 0.985 | [80] 0.995 | locus YNL322C, strain KRE1, active compounds read low 0.987 | [81] 0.978
